# From PubChem BioAssay (Tox21)
# Results filed as inconclusive are left out. Entries that show only a call come without a potency. Active and inactive are the calls of the source. Calls follow the shape of the dose curve; as a rule, active = well fitted cell-killing curve with a large enough effect in the repeat runs; inconclusive = weak or mixed curves, or effect the other way; inactive = flat fitted curve, though single readings scatter.
# Tests used:
# [1] = cAMP Responsive Elements (CRE) small molecule antagonists, cell-based qHTS assay: qHTS cell viability counter screen (AID 2060913); conditions: CRE-bla HEK293T viability, CellTiter-Glo luminescence, 5 h; series mostly up to 92.4 µM; also: nearly all actives have a fitted effect of over 40% in size
# Method in brief: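 Steps: cells plated and held 18 hrs at 37 C/5% CO2; compounds and NKH477 (0.25 uM final) added; 3 hrs incubation; reporter substrate read; CellTiter-Glo added to measure cytotoxicity by luminescence.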
# [2] = cAMP Responsive Elements (CRE) small molecule agonists, cell-based qHTS assay: qHTS cell viability counter screen (AID 2060914); conditions: CRE-bla HEK293T viability, CellTiter-Glo luminescence, 5 h; series mostly up to 92.4 µM;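 also: viability read after 3 h of compound exposure; nearly all actives have a fitted effect of over 50% in size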
# Method in brief: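 Cells are seeded and incubated 18 h, treated with compounds in DMSO for 3 h, read for the bla reporter, then given CellTiter-Glo; luminescence is measured after 30 min at room temperature.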
SMILES,Potency [1],Potency [2]
N=C(N)N,inactive,inactive
O=S(=O)(c1ccccc1)c1ccc(Cl)cc1,inactive,inactive
Cc1ccc(O)c(O)c1,inactive,inactive
Cc1ccc(NC(N)=O)cc1,inactive,inactive
OCCN1CCNCC1,inactive,inactive
CCCCCCc1ccc(-c2ccc(C#N)cc2)cc1,inactive,inactive
CC(=O)OCC[N+](C)(C)C,inactive,inactive
COc1ccc(-c2nc3ccc(C4=NNC(=O)CC4C)cc3[nH]2)cc1 (stereo unspecified),inactive,inactive
